Laboratory results reported in ChEMBL document CHEMBL1961873, “Compounds: GSK PKIS; Assays: Nanosyn kinase panel” (2012).

Key:
[1] = test system: Tyrosine-protein kinase ABL1 (Homo sapiens), P00519 [E255K]; conditions: at 0.1 µM
[2] = test system: Tyrosine-protein kinase ABL1 (Homo sapiens), P00519 [E255K]; conditions: at 1 µM
[3] = test system: Tyrosine-protein kinase ABL1 (Homo sapiens), P00519 [H396P]; conditions: at 0.1 µM
[4] = test system: Tyrosine-protein kinase ABL1 (Homo sapiens), P00519 [H396P]; conditions: at 1 µM
[5] = test system: Tyrosine-protein kinase ABL1 (Homo sapiens), P00519 [M351T]; conditions: at 0.1 µM
[6] = test system: Tyrosine-protein kinase ABL1 (Homo sapiens), P00519 [M351T]; conditions: at 1 µM
[7] = test system: Tyrosine-protein kinase ABL1 (Homo sapiens), P00519 [Q252H]; conditions: at 0.1 µM
[8] = test system: Tyrosine-protein kinase ABL1 (Homo sapiens), P00519 [Q252H]; conditions: at 1 µM
[9] = test system: Tyrosine-protein kinase ABL1 (Homo sapiens), P00519 [T315I]; conditions: at 0.1 µM
[10] = biological target: Serine/threonine-protein kinase PAK 6 (Homo sapiens) (UniProt Q9NQU5); conditions: at 1 µM;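 further: values are mean percent inhibition of PAK6 kinase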
Sequence of Serine/threonine-protein kinase PAK 6 (Homo sapiens) (Q9NQU5 whole entry, looked up): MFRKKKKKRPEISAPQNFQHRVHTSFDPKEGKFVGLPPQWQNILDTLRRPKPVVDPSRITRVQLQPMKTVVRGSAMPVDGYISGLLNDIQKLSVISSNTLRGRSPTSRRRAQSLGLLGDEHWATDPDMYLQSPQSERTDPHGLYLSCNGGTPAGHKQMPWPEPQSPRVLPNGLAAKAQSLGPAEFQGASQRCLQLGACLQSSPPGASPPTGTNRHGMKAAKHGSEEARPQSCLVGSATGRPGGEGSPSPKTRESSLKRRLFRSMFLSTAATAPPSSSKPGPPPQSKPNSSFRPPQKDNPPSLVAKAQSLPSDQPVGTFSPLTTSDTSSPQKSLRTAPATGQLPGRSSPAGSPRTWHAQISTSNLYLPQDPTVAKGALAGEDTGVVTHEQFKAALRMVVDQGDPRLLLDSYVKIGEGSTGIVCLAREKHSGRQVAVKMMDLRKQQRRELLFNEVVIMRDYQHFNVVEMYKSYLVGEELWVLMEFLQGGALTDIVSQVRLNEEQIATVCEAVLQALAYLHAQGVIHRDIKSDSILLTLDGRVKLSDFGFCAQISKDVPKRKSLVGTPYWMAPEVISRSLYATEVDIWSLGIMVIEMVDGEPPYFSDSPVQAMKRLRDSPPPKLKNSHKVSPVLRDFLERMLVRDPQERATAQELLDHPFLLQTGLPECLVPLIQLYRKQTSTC

Row | Structure (SMILES) | inhibition [1] [%] | inhibition [2] [%] | inhibition [3] [%] | inhibition [4] [%] | inhibition [5] [%] | inhibition [6] [%] | inhibition [7] [%] | inhibition [8] [%] | inhibition [9] [%] | inhibition [10] [%]
1 | Nc1nc(-c2ccc3c(c2)C(=Cc2cc(Br)c(O)c(Br)c2)C(=O)N3)cs1 | -0.02 | 6.46 | 0.77 | 4.36 | -0.05 | 4.99 | 2.23 | 6.93 | -0.15 | 
2 | COc1ccc(-c2ccncc2)cc1C(N)=O | 2.26 | 3.56 | 4.08 | 3.48 | -0.68 | -0.45 | 3.19 | 2.33 | 2.27 | 
3 | CN(C)c1cc2c(Nc3ccc4nc(Cc5ccccc5)[nH]c4c3)ncnc2cn1 | 3 | 2.89 | 6.52 | 4.37 | 2.81 | 3.14 | 6.01 | 5.74 | 5.24 | -5.69
4 | Fc1cccc(COc2ccc(Nc3ncnc4cc(-c5ccc[nH]5)sc34)cc2Cl)c1 | 1.82 | 7.42 | 3.38 | 5.8 | 0.9 | 5.26 | 2.05 | 6.45 | 0.63 | 
5 | Cc1nnc(-c2ccc(C)c(-c3ccc(C(=O)Nc4cccc(C#N)c4)cc3)c2)o1 | 2 | 4.21 | -0.02 | 3.51 | -0.06 | 2.91 | 3.04 | 4.21 | 1.53 | -7.37
6 | O=C1NC(=O)C(c2ccc(Cl)cc2)=C1Nc1ccc(Cl)c(C(=O)O)c1 | 2.02 | -2.33 | -0.65 | 1.82 | 1.3 | 4.53 | 1.18 | 1.68 | 0.69 | -0.68
7 | COc1cc2ncn(-c3cc(OCc4ccccc4C(F)(F)F)c(C(N)=O)s3)c2cc1OC | 0.92 | 13.5 | 5.99 | 23 | 3.68 | 19.2 | 5.63 | 21.9 | 3.84 | -0.46
8 | CS(=O)(=O)Nc1ccc(N/C=C2\C(=O)Nc3ccccc32)cc1 | -0.28 | 3.16 | -0.26 | 10.9 | 1.98 | 16.4 | 1.09 | 11 | 0.68 | -8.06
9 | CCn1c(-c2nonc2N)nc2c(C#CC(C)(C)O)nc(OC[C@@H](N)c3ccccc3)cc21 | -1.82 | 1.65 | 0.8 | -0.27 | 1.41 | 0.68 | 0.61 | -0.28 | 0.08 | 91.4
10 | O=C1Nc2ccc(C(=O)c3ccco3)cc2C1=Cc1cc(Cl)c(O)c(Cl)c1 | 3.7 | 15.1 | 3.27 | 13.7 | 3.29 | 12.9 | 5.53 | 17.7 | 3.59 | 0.19
11 | COc1cc(C)c(NC(=O)CN(C)C)cc1Nc1nc(Nc2cccc(F)c2C(N)=O)c2cc[nH]c2n1 | 1.11 | 0.03 | 2.73 | -1.28 | 1.99 | -1.18 | 2.21 | -0.29 | 1.45 | -2.96
12 | Nc1ncnc2occ(-c3ccc(NC(=O)Nc4cccc(C(F)(F)F)c4)cc3)c12 | 5.41 | 38.8 | 25.3 | 76.8 | 54.5 | 85.1 | 54.2 | 81.6 | 48.3 | -2.37
13 | NS(=O)(=O)c1ccc(N/N=C2\C(=O)Nc3ccc(C(=O)NCCc4c[nH]cn4)cc32)cc1 | 5.1 | 6.98 | 3.97 | 11.2 | 4.18 | 9.6 | 5.47 | 8.73 | 3.68 | 3.67
14 | CC1=C(C(=O)Nc2ccc3[nH]ncc3c2)C(c2ccc(Cl)c(Cl)c2)CC(=O)N1 (centres undefined) | 1.47 | -1.52 | 1.38 | 0.16 | 1.24 | 1.38 | 3.45 | 3.33 | 1.44 | 2.05
15 | O=C(Nc1n[nH]c2nc(-c3ccco3)c(Br)cc12)C1CC1 | 3.52 | 8.63 | 5.52 | 26.4 | 4.18 | 29.8 | 8.1 | 32.3 | 3.13 | 0.72
16 | COC(=O)Nc1nc2cc(Oc3ccc(NC(=O)Nc4cccc(C(=O)O)c4)cc3)ccc2[nH]1 | -4.91 | 3.52 | 0.4 | 9.38 | 3.52 | 19.9 | 1.92 | 14.4 | 2.13 | 4.26
17 | CS(=O)(=O)CCNCc1ccc(-c2ccc3ncnc(Nc4ccc(OCc5ccccc5)c(Cl)c4)c3c2)o1 | 1.33 | 0.95 | 0.8 | 3.2 | 1.7 | 2.85 | 1.92 | 3.15 | 1.4 | 

Row | Structure (SMILES) | inhibition [1] [%] | inhibition [2] [%] | inhibition [3] [%] | inhibition [4] [%] | inhibition [5] [%] | inhibition [6] [%] | inhibition [7] [%] | inhibition [8] [%] | inhibition [9] [%] | inhibition [10] [%]
18 | N#Cc1c(NC(=O)c2cccc3ccccc23)sc2c1CCCC2 | 4.44 | 5.5 | 4.91 | 2.88 | 3.89 | 3.56 | 5.46 | 3.18 | 2.03 | 1.52
19 | CS(=O)(=O)CCNCc1nc(-c2ccc3ncnc(Nc4ccc(F)c(Cl)c4)c3c2)cs1 | 2.57 | 10.6 | 5.57 | 16.2 | 0.97 | 12.9 | 3.6 | 16 | 1.06 | 0.67
20 | COc1cc2ncn(-c3cc(O[C@H](C)c4ccccc4Cl)c(C(N)=O)s3)c2cc1OC | 3.23 | 28.1 | 10.7 | 49.4 | 9.46 | 48.3 | 9.97 | 43.2 | 11.2 | 11.9
21 | CCCN1CCC=C(c2ccc(Nc3nc(Nc4ccccc4C(N)=O)c4cc[nH]c4n3)c(C)c2)C1 | -0.02 | 5.11 | 2.87 | 7.11 | 1.17 | 5.02 | 3.91 | 8.95 | 1.37 | -5.41
22 | CCn1c(-c2nonc2N)nc2cncc(C(=O)N3CCNCC3)c21 | -1.75 | 4.64 | 4.85 | 4.82 | -1.66 | -0.43 | 3.41 | 4.95 | 1.64 | 0.53
23 | COc1cc2c(cc1Nc1nc(N3CCc4ccccc43)c3cc[nH]c3n1)N(C(=O)CN(C)C)CC2 | 0.52 | 1.73 | 0.54 | -0.96 | 0.88 | -0.63 | 1.56 | 2.24 | 1.05 | -0.54
24 | CC(C)=Cc1cccc2c1/C(=N/Nc1ccc(S(N)(=O)=O)cc1)C(=O)N2 | 1.22 | 9.2 | 2.39 | 13.8 | 2.77 | 26.6 | 3 | 18.2 | 0.99 | -0.47
25 | COc1ccc(COc2ccc(Cc3cnc(N)nc3N)cc2OC)cc1 | 1.25 |  | 0.76 | -1.33 | 3.17 | -0.65 | 2.23 | -0.16 | -0.36 | -2.29
26 | CS(=O)(=O)CCN(CC#N)Cc1ccc(-c2ccc3ncnc(Nc4ccc(OCc5cccc(F)c5)c(Cl)c4)c3c2)o1 | 0.94 | 1 | 1.77 | 1.89 | 0.73 | 0.36 | 0.95 | 0.42 | -0.08 | -7.94
27 | CCn1c(-c2nonc2N)nc2c(N3CCCC3)nccc21 | -0.9 | -0.63 | 0.1 | -1.53 | 1.28 | -0.55 | 1.69 | -0.47 | -0.16 | 0.23
28 | CCn1c(-c2nonc2N)nc2cnc(Oc3cccc(NC(=O)c4ccc(OCCN5CCOCC5)cc4)c3)cc21 | 3.79 | 3.89 | 4.58 | 4.2 | 2.23 | 2.73 | 4.73 | 3.88 | 4.38 | -8.77
29 | O=C1NC(=O)C(c2ccccc2Cl)=C1Nc1cccc(O)c1 | 1.22 | 1.02 | 3.02 | 1.17 | -0.23 | 2.78 | 2.48 | 1.91 | 3.52 | 11.2
30 | Cc1ccc(C(=O)NC2CCCCC2)cc1-c1ccc(C(=O)NCC2CC2)cc1 | 0.94 | -0.03 | 4.41 | 0.31 | 3.58 | 2.26 | 3.13 | 2.92 | 1.36 | -8.15
31 | CC1=C(C(=O)Nc2ccc3[nH]ncc3c2)C(c2ccc(F)cc2)NC(=O)N1 (centres undefined) | -0.56 | 4.16 | 1.62 | 1.78 | 1.52 | 3.88 | 2.07 | 3.37 | 0.1 | -1.9
32 | COc1cc2ncn(-c3cc(OCc4ccccc4Cl)c(C(N)=O)s3)c2cc1OC | 1.52 | 21.7 | 6.52 | 31.1 | 4.21 | 32.3 | 5.23 | 28.2 | 3.9 | -7.5
33 | CS(=O)(=O)CCNCc1ccc(-c2ccc3ncnc(Nc4ccc(OCc5cccc(F)c5)c(C(F)(F)F)c4)c3c2)o1 | 4.46 | 3.49 | 4.63 | 3.75 | 4.03 | 1.37 | 4.26 | 2.45 | 1.73 | 
34 | COc1ccc(-c2nn3ncccc3c2-c2ccnc(Nc3ccc(Cl)c(C(F)(F)F)c3)n2)cc1 | 0.96 | 5.54 | 0.79 | 8.65 | 2.03 | 26.5 | 4.06 | 18.9 | 1.74 | -4.72
